Values joined by “and” are separate entries in the source; they are usually repeats but may differ in a detail not shown here. Identical values can stand only once. Results filed as inconclusive are left out. Where a call stands in place of a potency, no number is given. Where a structure was tested more than once in an assay, its records may differ in their call. Active and inactive are the calls of the source. Unless noted, calls follow the shape of the dose curve; as a rule, active = well fitted curve in the direction sought with a large enough effect in the repeat runs; inconclusive = weak or mixed curves; inactive = no such curve, though single readings can be large; an effect the other way counts as inactive or inconclusive.
How the values were obtained:
[1] = qHTS assay to identify small molecule antagonists of the glucocorticoid receptor (GR) signaling pathway - cell viability counter screen (AID 720693); also: nearly all actives have a fitted effect of over 55% in size
[2] = qHTS assay for identifying genotoxic compounds that show differential cytotoxicity against isogenic chicken DT40 cell lines with known DNA damage response pathways - wild type cell line (AID 743012); also: nearly all actives have a fitted effect of over 60% in size; also: potency is read from the fitted curve at half-maximal effect
Procedure, shortened: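 CellTiter-Glo luminescence readout of viability in wild type DT40 cells after 40 h compound exposure at 37 C/5% CO2; 300 cells/well; reagent incubated 30 min at room temperature before reading.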

[3] = qHTS assay for identifying genotoxic compounds that show differential cytotoxicity against isogenic chicken DT40 cell lines with known DNA damage response pathways - Rev3 mutant cell line (AID 743014); also: nearly all actives have a fitted effect of over 55% in size; also: potency is read from the fitted curve at half-maximal effect
[4] = qHTS assay for identifying genotoxic compounds that show differential cytotoxicity against isogenic chicken DT40 cell lines with known DNA damage response pathways - Rad54/Ku70 mutant cell line (AID 743015); also: nearly all actives have a fitted effect of over 60% in size; also: potency is read from the fitted curve at half-maximal effect
[5] = qHTS assay to identify small molecule antagonists of the androgen receptor (AR) signaling pathway - cell viability counter screen (AID 743033; also: nearly all actives have a fitted effect of over 45% in size)
[6] = molecular target: Androgen receptor (Homo sapiens) (UniProt P10275); assay: qHTS assay to identify small molecule antagonists of the androgen receptor (AR) signaling pathway (AID 743035; active = well fitted inhibition curve with a large enough effect in the signal ratio in the repeat runs, not every such curve was filed as active; the % refers to the signal ratio; also: potency is read from the fitted curve at half-maximal effect)
Sequence of Androgen receptor (Homo sapiens) (P10275 whole entry, looked up): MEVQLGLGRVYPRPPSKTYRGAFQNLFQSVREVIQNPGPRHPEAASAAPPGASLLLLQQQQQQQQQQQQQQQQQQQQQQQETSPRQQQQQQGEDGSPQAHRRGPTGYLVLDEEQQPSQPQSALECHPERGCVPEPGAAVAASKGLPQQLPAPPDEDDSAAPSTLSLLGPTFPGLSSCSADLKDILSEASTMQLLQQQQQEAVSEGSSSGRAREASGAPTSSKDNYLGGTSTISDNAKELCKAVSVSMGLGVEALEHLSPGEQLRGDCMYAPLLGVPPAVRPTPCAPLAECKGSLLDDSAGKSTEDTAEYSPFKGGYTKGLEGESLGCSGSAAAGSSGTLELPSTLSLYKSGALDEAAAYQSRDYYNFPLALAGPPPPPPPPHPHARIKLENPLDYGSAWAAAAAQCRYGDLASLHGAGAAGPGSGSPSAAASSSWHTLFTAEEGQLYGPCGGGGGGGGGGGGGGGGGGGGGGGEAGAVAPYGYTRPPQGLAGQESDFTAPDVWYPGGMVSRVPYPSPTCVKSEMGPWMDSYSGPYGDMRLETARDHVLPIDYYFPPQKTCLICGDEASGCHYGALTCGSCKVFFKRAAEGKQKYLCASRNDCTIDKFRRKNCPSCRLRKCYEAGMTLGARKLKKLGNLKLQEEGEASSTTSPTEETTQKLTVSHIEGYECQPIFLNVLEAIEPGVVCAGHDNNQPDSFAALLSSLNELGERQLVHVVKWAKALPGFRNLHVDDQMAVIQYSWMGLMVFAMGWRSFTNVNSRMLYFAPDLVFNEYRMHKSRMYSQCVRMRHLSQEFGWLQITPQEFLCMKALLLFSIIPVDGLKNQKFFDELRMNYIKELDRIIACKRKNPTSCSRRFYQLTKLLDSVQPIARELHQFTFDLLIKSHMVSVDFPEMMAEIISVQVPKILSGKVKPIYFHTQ
Procedure, shortened: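 AR-bla HEK293 reporter cells; 4 h settle at 37C/5% CO2; compound + R1881 agonist, 16 h at 37C; LiveBLAzer B/G FRET substrate 2 h RT; fluorescence intensity read. qHTS format.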

[7] = molecular target: Androgen receptor (Homo sapiens) (UniProt P10275); assay: qHTS assay to identify small molecule agonists of the androgen receptor (AR) signaling pathway using the MDA cell line (AID 743040; also: nearly all actives have a fitted effect of over 20% in size)
Procedure, shortened: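 Cell-based luciferase reporter: MDA-kb2, MMTV promoter (AR + GR response elements). 16 h compound exposure at 37C; ONE-Glo, 30 min RT, luminescence.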

[8] = qHTS assay to identify small molecule antagonists of the androgen receptor (AR) signaling pathway using the MDA cell line - cell viability counter screen (AID 743041; also: nearly all actives have a fitted effect of over 45% in size)
Procedure, shortened: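 In this qHTS counter assay, fluorescence intensity after CellTiter-Fluor addition indicated viability of MDA-kb2 AR-luc cells given compounds and R1881 for 16 h at 37C.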

[9] = molecular target: Androgen receptor (Homo sapiens) (UniProt P10275); assay: qHTS assay to identify small molecule antagonists of the androgen receptor (AR) signaling pathway using the MDA cell line (AID 743042; also: nearly all actives have a fitted effect of over 55% in size; also: potency is read from the fitted curve at half-maximal effect)
Procedure, shortened: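 MDA-kb2 cells (human breast carcinoma, stably carrying an MMTV-luciferase reporter responsive to AR and GR) were plated at 3,000 cells/well and preincubated 5 hr at 37C, then given compound plus R1881 agonist for 16 h. ONE-Glo luminescence was read.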

[10] = qHTS assay to identify small molecule antagonists of the thyroid receptor (TR) signaling pathway - cell viability counter screen (AID 743064); also: nearly all actives have a fitted effect of over 50% in size; also: potency is read from the fitted curve at half-maximal effect
Procedure, shortened: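 In-well cytotoxicity read by CellTiter-Fluor (30 min, 37 C) following 23.5 h exposure of GH3 cells bearing a TRE-luciferase sensor. Compounds were added alongside 1 nM (final) T3 to drive TR transactivation.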

[11] = qHTS assay to identify small molecule antagonists of the thyroid receptor (TR) signaling pathway (AID 743065); also: nearly all actives have a fitted effect of over 55% in size; also: potency is read from the fitted curve at half-maximal effect
Procedure, shortened: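 GH3.TRE-Luc rat pituitary cells carrying two TR response elements driving luciferase were plated for 4 h, given compound plus 1 nM T3 (final), and incubated 23.5 h at 37 C. ONE-Glo luminescence measured reporter inhibition; CellTiter-Fluor fluorescence tracked cytotoxicity.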

[12] = test system: thyroid hormone receptor (rat, GH3 cells); assay: qHTS assay to identify small molecule agonists of the thyroid receptor (TR) signaling pathway (AID 743066; calls by dose curve)
[13] = molecular target: Estrogen receptor (Homo sapiens) (UniProt P03372); assay: qHTS assay to identify small molecule antagonists of the estrogen receptor alpha (ER-alpha) signaling pathway (AID 743069; active = well fitted curve in the direction sought with a large enough effect in the signal ratio in the repeat runs, not every such curve was filed as active; the % refers to the signal ratio; also: potency is read from the fitted curve at half-maximal effect)
Sequence of Estrogen receptor (Homo sapiens) (P03372 whole entry, looked up): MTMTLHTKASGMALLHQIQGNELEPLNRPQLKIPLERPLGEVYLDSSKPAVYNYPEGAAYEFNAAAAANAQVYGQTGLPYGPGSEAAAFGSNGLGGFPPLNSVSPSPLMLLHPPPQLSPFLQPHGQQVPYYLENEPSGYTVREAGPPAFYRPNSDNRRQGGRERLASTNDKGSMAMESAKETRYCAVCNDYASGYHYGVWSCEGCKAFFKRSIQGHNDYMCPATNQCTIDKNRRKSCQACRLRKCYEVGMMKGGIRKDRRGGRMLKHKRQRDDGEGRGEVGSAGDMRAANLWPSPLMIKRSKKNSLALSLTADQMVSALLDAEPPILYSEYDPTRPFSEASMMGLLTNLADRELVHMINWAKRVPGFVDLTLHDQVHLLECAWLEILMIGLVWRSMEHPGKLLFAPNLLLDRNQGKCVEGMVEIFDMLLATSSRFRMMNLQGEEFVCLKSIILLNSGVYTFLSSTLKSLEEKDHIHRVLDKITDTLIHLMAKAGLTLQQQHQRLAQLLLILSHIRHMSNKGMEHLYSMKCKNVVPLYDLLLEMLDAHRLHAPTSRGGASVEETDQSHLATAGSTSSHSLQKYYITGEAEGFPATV
Procedure, shortened: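 A 17beta-estradiol challenge was applied right after compound transfer to ER-alpha-UAS-bla HEK293 cells previously kept in charcoal-stripped serum. Plates stood 18 hr at 37C and 5% CO2; fluorescence was read following 2 hr FRET substrate loading at room temperature.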

[14] = qHTS assay to identify small molecule antagonists of the estrogen receptor alpha (ER-alpha) signaling pathway - cell viability counter screen (AID 743074; calls by dose curve;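 also: HEK293 cells carrying ER-alpha-UAS-bla reporter stimulated with 17beta-estradiol; nearly all actives have a fitted effect of over 45% in size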)
[15] = molecular target: Estrogen receptor (Homo sapiens) (UniProt P03372); assay: qHTS assay to identify small molecule agonists of the estrogen receptor alpha (ER-alpha) signaling pathway (AID 743075; calls by dose curve;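 also: HEK293 GripTite cells with ER-alpha and UAS-driven beta-lactamase reporter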)
[16] = molecular target: Estrogen receptor (Homo sapiens) (UniProt P03372); assay: qHTS assay to identify small molecule agonists of the estrogen receptor alpha (ER-alpha) signaling pathway using the BG1 cell line (AID 743079); also: nearly all actives have a fitted effect of over 20% in size
[17] = qHTS assay to identify small molecule antagonists of the estrogen receptor alpha (ER-alpha) signaling pathway using the BG1 cell line (AID 743080; calls by dose curve;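 also: BG1 cells stimulated with 17beta-estradiol alongside compound; nearly all actives have a fitted effect of over 25% in size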; also: potency is read from the fitted curve at half-maximal effect)
Procedure, shortened: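 Endogenous full-length ER-alpha in BG1-Luc-4E2 cells drives a stably integrated 4×ERE luciferase gene; compounds were tested against 17beta-estradiol over 21.5 h, with luminescence and multiplexed viability fluorescence recorded.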

[18] = qHTS assay to identify small molecule antagonists of the estrogen receptor alpha (ER-alpha) signaling pathway using the BG1 cell line - cell viability counter screen (AID 743081);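 also: compound given together with 17beta-estradiol as the ER stimulus; series mostly up to about 70 µM; nearly all actives have a fitted effect of over 45% in size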
[19] = molecular target: Aromatase (Homo sapiens) (UniProt P11511); assay: qHTS assay to identify aromatase inhibitors (AID 743083)
Sequence of Aromatase (Homo sapiens) (P11511 whole entry, looked up): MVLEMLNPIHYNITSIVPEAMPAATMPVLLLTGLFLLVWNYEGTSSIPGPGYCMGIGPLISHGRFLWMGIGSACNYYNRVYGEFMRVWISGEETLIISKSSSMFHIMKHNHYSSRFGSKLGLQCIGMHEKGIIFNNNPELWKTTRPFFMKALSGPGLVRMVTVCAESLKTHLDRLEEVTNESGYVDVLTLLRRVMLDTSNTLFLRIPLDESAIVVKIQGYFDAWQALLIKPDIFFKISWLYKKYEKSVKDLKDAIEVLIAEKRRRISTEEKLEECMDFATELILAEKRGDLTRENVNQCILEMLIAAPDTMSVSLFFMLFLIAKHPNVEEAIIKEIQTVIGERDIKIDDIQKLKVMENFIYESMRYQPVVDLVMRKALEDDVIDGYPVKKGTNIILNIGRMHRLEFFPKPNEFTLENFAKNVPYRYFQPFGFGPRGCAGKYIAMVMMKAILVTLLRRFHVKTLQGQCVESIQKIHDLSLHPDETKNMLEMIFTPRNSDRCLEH

[20] = molecular target: Androgen receptor (Homo sapiens) (UniProt P10275); assay: qHTS assay to identify small molecule agonists of the androgen receptor (AR) signaling pathway (AID 743036; active = well fitted activation curve with a large enough effect in the signal ratio in the repeat runs, with a control signal flat, not every such curve was filed as active; the % refers to the signal ratio)
Procedure, shortened: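 Activation was read as beta-lactamase FRET signal from LiveBLAzer B/G substrate, added for 2 h at room temperature. Before that, GeneBLAzer AR-UAS-bla GripTite (HEK293) cells had 16 h compound exposure at 37C.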

| Compound | Potency [1] | Potency [2] | Potency [3] | Potency [4] | outcome [5] | Potency [6] | Potency [7] | Potency [8] | Potency [9] | Potency [10] | Potency [11] | outcome [12] | Potency [13] | outcome [14] | Potency [15] | Potency [16] | Potency [17] | Potency [18] | Potency [19] | outcome [20] |
| --- | --- | --- | --- | --- | --- | --- | --- | --- | --- | --- | --- | --- | --- | --- | --- | --- | --- | --- | --- | --- |
| COc1cc2c(c(OC)c1OC)-c1ccc(OC)c(=O)cc1[C@@H](NC(C)=O)CC2 | inactive | 66.8 nM (active) and 13.5 nM (active) and 7.7 nM (active) | 66.8 nM (active) and 12 nM (active) and 7.7 nM (active) | 84.1 nM (active) and 10.7 nM (active) and 7.7 nM (active) | inactive | 60.1 nM (active) | inactive | inactive | inactive | 1.19 µM (active) and 172 nM (active) | 531 nM (active) and 135 nM (active) and 96.9 nM (active) | inactive | 15.3 nM [inhibitor] (active) and inactive | inactive | inactive | inactive | 119 nM (active) and 42.7 nM (active) and 86.3 nM (active) | inactive | inactive | – |
| COC(=O)c1ccc(O)cc1 | inactive | inactive | inactive | inactive | inactive | – | – | inactive | – | inactive | inactive | inactive | inactive | inactive | inactive | inactive | inactive | inactive | inactive | – |
| COCCOCCOC | inactive | inactive | inactive | inactive | inactive | inactive | inactive | inactive | inactive | inactive | inactive | inactive | inactive | inactive | inactive | inactive | inactive | inactive | inactive | inactive |
| CC(=O)Oc1ccccc1C(=O)O | inactive | inactive | inactive | inactive | inactive | inactive | inactive | inactive | inactive | inactive | – | – | inactive | inactive | inactive | inactive | – | inactive | inactive | inactive |
| COc1cc(O)c(C(=O)c2ccccc2)cc1S(=O)(=O)O | inactive | inactive | inactive | inactive | inactive | inactive | – | inactive | inactive | inactive | inactive | inactive | inactive | inactive | inactive | inactive | – | inactive | inactive | inactive |
| O=c1c(-c2ccc(O)cc2)coc2cc(O)cc(O)c12 | inactive | 11.9 µM (active) and 30.6 µM (active) | 21.1 µM (active) and 53.5 µM (active) and 48.6 µM (active) | 11.9 µM (active) and 47.7 µM (active) and 27.3 µM (active) | inactive | – | inactive | inactive | inactive | 21.1 µM (active) and 47.7 µM (active) | 11.9 µM (active) and 47.7 µM (active) and 21.7 µM (active) | inactive | – | inactive | – | – | – | inactive | inactive | – |
| Cc1cccc(C)c1O | inactive | inactive | inactive | inactive | inactive | inactive | inactive | inactive | inactive | inactive | inactive | inactive | inactive | inactive | inactive | inactive | – | inactive | inactive | inactive |
| CN(C)Cc1cc(CN(C)C)c(O)c(CN(C)C)c1 | inactive | inactive | inactive | inactive | inactive | inactive | inactive | inactive | inactive | inactive | inactive | inactive | inactive | inactive | inactive | inactive | – | inactive | inactive | inactive |
| NCCNc1cccc2ccccc12 | inactive | inactive | inactive and 54.4 µM (active) | inactive | inactive | inactive | inactive | inactive | inactive and 54.4 µM (active) | 27.3 µM (active) and 29.9 µM (active) | 26.6 µM (active) and 54.4 µM (active) and 59.6 µM (active) | inactive | – | inactive | – | – | – | – | inactive | inactive |
| COc1cc(C=O)ccc1O | inactive | inactive | inactive | inactive | inactive | – | inactive | inactive | inactive | inactive | inactive | inactive | – | inactive | inactive | inactive | inactive | inactive | inactive | inactive |
| CC(=O)c1ccc(S(=O)(=O)NC(=O)NC2CCCCC2)cc1 | inactive | inactive | inactive | inactive | inactive | inactive | inactive | inactive | inactive | inactive | inactive | inactive | inactive | inactive | inactive | inactive | – | inactive | inactive | inactive |
| CN(C)C=O | inactive | inactive | inactive | inactive | inactive | – | – | inactive | – | inactive | inactive | inactive | inactive | inactive | inactive | inactive | inactive | inactive | inactive | – |
| COc1ccc(O)cc1 | inactive | inactive | inactive | inactive | inactive | inactive | inactive | inactive | inactive | inactive | inactive | inactive | – | inactive | – | – | – | inactive | inactive | inactive |
| CCn1cc(C(=O)O)c(=O)c2ccc(C)nc21 | inactive | inactive | inactive | inactive | inactive | – | – | inactive | – | inactive | inactive | inactive | inactive | inactive | inactive | inactive | – | inactive | inactive | – |
